“And” between values parts separate entries of the source, which are not always exact repeats. Equal entries are not always repeated. Inconclusive results are not listed. A number with no mark means an inactive call. The source made the active and inactive calls. Calls come from the whole dose curve; as a rule, active = well fitted curve in the direction sought with a large enough effect; inconclusive = small, poorly fitted or top-dose-only effect, or another doubt; inactive = no such curve, though single readings can be large; an effect the other way counts as inactive or inconclusive.

Assay [1] deals with Cellular tumor antigen p53 (Homo sapiens) (UniProt P04637). Description: Primary qHTS for small molecule compounds that upregulate eGFP-tagged delta133p53alpha (in N-terminal) cells. (AID 2060322).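 For activation: series mostly up to about 56 µM; 0% = DMSO vehicle and 100% = reference activator.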 Note: nearly all actives have a fitted effect of over 75% in size. Note: potency is the fitted concentration of half-maximal effect. As to conditions: NCI-H358 eGFP-delta133p53alpha fluorescence, 24 h; activation: active compounds read high. In outline: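 NCI-H358 cells pre-induced 24 h with 10 ng/ml doxycycline to express N-terminal eGFP-delta133p53alpha, then dosed 24 h at 37C without doxycycline; fixed, Hoechst-stained, GFP intensity by laser scanning cytometry, normalized to DMSO (0%) and 57.5 uM 5-azacytidine (100%).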
Chain of Cellular tumor antigen p53 (Homo sapiens) (P04637 whole entry, looked up): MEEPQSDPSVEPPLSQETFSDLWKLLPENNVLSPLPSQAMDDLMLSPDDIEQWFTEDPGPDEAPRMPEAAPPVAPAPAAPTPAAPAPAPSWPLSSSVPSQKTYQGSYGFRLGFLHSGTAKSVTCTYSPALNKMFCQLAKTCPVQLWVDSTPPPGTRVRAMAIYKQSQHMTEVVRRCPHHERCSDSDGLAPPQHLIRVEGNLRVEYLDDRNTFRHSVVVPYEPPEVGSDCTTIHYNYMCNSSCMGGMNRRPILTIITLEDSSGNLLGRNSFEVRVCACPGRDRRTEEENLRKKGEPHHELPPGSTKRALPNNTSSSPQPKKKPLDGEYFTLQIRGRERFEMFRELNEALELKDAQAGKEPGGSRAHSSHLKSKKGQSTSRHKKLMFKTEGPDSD

Assay [2] deals with Aldehyde dehydrogenase, mitochondrial (Homo sapiens) (UniProt P05091). The assay can be described thus: qHTS for Inhibitors of the Aldehyde Dehydrogenase Family (ALDH2) Primary screen (AID 2061308).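 Note: plate controls were vehicle for no effect and reference inhibitor for full effect; nearly all actives have a fitted effect of over 55% in size.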
Assay [3] concerns the target Retinaldehyde dehydrogenase 3 (Homo sapiens) (UniProt P47895). The assay can be described thus: qHTS for Inhibitors of the Aldehyde Dehydrogenase Family (ALDH1A3) Primary screen (AID 2061315).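 Note: plate controls were DMSO vehicle for no effect and reference inhibitor for full effect.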 On the technique in general: In qHTS, concentration-response curves come from the screen itself.
The nature of assay [4]: BET inhibitor-based combinations targeting novel dependencies in MECOM-rearranged (r) AML: SET-2 cell line (AID 2202231).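 For viability: plate controls were DMSO treated cells for no effect and wells without cells for full effect.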 Note: nearly all actives have a fitted effect of over 35% in size. Note: potency is the fitted concentration of half-maximal effect. Conditions: SET-2 AML cells viability, CellTiter-Glo luminescence, 48 h; viability: active compounds read low, concentration not given here. A digest of the protocol: (§1)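 Viability of cells (500 per well) is scored by luminescent CellTiter-Glo at 48 hr post-dosing. Eleven-point titrations are normalized to DMSO and empty controls and reduced to AUC values.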
(In ATP-based viability assays light output follows the ATP content of the culture.)

Assay [5] can be described thus: BET inhibitor-based combinations targeting novel dependencies in MECOM-rearranged (r) AML: OCI-AML3 cell line (AID 2202232).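 For viability (% of control): series mostly up to about 46 µM; plate controls were DMSO vehicle wells for no effect and wells without cells for full effect.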 Note: nearly all actives have a fitted effect of over 35% in size. Note: potency is the fitted concentration of half-maximal effect. Conditions: Potency: OCI-AML3 viability. A digest of the protocol: as §1
The nature of assay [6]: BET inhibitor-based combinations targeting novel dependencies in MECOM-rearranged (r) AML: HNT-34 cell line (AID 2202234).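 For viability (% of control): plate controls were vehicle wells for no effect and cell-free wells for full effect.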 Note: nearly all actives have a fitted effect of over 35% in size. Note: potency is the fitted concentration of half-maximal effect. A digest of the protocol: (§2)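 Using pin-tool transfer, drugs were added in 11 doses to cells (500/well), incubated 48 hr, and assessed with CellTiter-Glo. Z-AUC is a mean-centring transformation applied separately to each screened line.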
A short description of assay [7]: BET inhibitor-based combinations targeting novel dependencies in MECOM-rearranged (r) AML: UCSD-AML1 cell line (AID 2202235).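 For viability (% of control): series mostly up to about 46 µM; plate controls were DMSO vehicle wells for no effect and blank wells for full effect.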 Note: nearly all actives have a fitted effect of over 40% in size. Note: potency is the fitted concentration of half-maximal effect. In outline: as §2
A short description of assay [8]: BET inhibitor-based combinations targeting novel dependencies in MECOM-rearranged (r) AML: AML-194 cell line (AID 2202237; note: nearly all actives have a fitted effect of over 40% in size; note: potency is the fitted concentration of half-maximal effect;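 for viability (% of control): plate controls were vehicle wells for no effect and wells without cells for full effect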). In outline: as §1
The nature of assay [9]: BET inhibitor-based combinations targeting novel dependencies in MECOM-rearranged (r) AML: AML-191 cell line (AID 2202236; note: nearly all actives have a fitted effect of over 35% in size; note: potency is the fitted concentration of half-maximal effect;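 for viability (% of control): plate controls were vehicle wells for no effect and wells without cells for full effect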). A digest of the protocol:
as §1

Assay [10] can be described thus: BET inhibitor-based combinations targeting novel dependencies in MECOM-rearranged (r) AML: MV-4-11 cell line (AID 2202233).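 For viability, % of control: plate controls were DMSO for no effect and blank wells for full effect.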 Note: nearly all actives have a fitted effect of over 45% in size. Note: potency is the fitted concentration of half-maximal effect. In outline:
as §2

The term viability denotes a read-out of living cells in per cent, often relative to untreated cells. Consider `C[C@@H]1CN(Cc2ccc(F)cc2)[C@@H](C)CN1C(=O)c1cc2c(C(=O)C(=O)N(C)C)cn(C)c2cc1Cl`, for which the activation in assay [1] is 10.3% and -3.57%. Also, the Potency entry in assay [2], in assay [3], in assay [5], in assay [6], in [7] and in [8] was “inactive” each time. In addition, the viability in [4] was 94.6%.
Turning to `CCNC(=O)[C@H]1O[C@@H](n2cnc3c(N)nc(NCCc4ccc(CCC(=O)O)cc4)nc32)[C@H](O)[C@@H]1O`, the activation in assay [1] is -4.46%. Also, the Potency result in [2], in assay [3], in assay [5], in assay [6], in [7] and in [9] was “inactive” throughout. In assay [8], the Potency entry was “inactive”. Further, the viability in [4] was 115%.
With `O=C(c1cncc(Br)c1)N1CCC(N2CCCC2)CC1`, the activation in assay [1] is -12.4% and 0.333%. The Potency entry in [2], in assay [3], in [5], in [6], in [7] and in [9] was “inactive” each time. Also, in [8], the Potency entry was “inactive”. In addition, the viability in assay [4] was 113%.
Take `CC(C)(C)C(=O)Oc1ccc2c(c1)nc(NC(=O)c1cccc([N+](=O)[O-])c1)n2CCCO`: in [1], the activation is 12%. The Potency result in assay [2], in assay [3], in [5] and in assay [8] was “inactive” throughout. Also, the viability in [4] is 111%. The Potency in [10] is 2.95 µM (active).
For `CC1CCN(c2cc(N3CCN(C)CC3)ccc2NC(=O)c2cc(C#N)c[nH]2)CC1`, the activation in assay [1] is 4.19% and 20.5%. In addition, the Potency entry in [2] and in [3] was “inactive” in each case. In addition, in assay [4], the viability was 116%. Moreover, the Potency was 20.9 µM (active) in assay [5], 26.3 µM (active) in [6], 20.9 µM (active) in assay [7] and 23.5 µM (active) in assay [8].
With `CCOc1cc2ncc(C#N)c(Nc3ccc(F)c(Cl)c3)c2cc1NC(=O)/C=C/CN(C)C`, the Potency in assay [1] was 13.5 µM (active); in assay [4], 5.9 µM (active); in assay [5], 4.17 µM (active); in assay [6] it was 0.296 µM (active); in assay [7] it was 1.48 µM (active); in assay [9] it was 4.68 µM (active). The Potency in assay [8] was 5.25 µM (active). The Potency entry in assay [2] and in assay [3] was “inactive” in each case.
Consider `Nc1ccc(C(=O)Nc2cccc(-c3nc(N4CCOCC4)c4oc5ncccc5c4n3)c2)cn1`, for which, in assay [1], the activation was 2.12%. Besides, the Potency result in assay [2] and in [3] was “inactive” throughout. The Potency in assay [4] is 16.6 µM (active); in [5] it was 9.34 µM (active); in assay [6], 14.8 µM (active); in [9], 9.34 µM (active); in assay [8] it was 8.33 µM (active).
Turning to `O=C(Cc1ccc(-c2ccc(OCCN3CCOCC3)cc2)cn1)NCc1ccccc1`, the activation in assay [1] is 20.5%. Further, the Potency entry in assay [2] and in [3] was “inactive” each time. In addition, the Potency was 0.166 µM (active) in assay [4]; 0.105 µM (active) in [5]; 0.118 µM (active) in [10]; 0.118 µM (active) in assay [7]; 0.0934 µM (active) in assay [9]; 0.0934 µM (active) in [8].
For `CNC(=O)c1ccc2cc(C3(O)CCn4cncc43)ccc2c1` (stereo not drawn), the activation in assay [1] was -1.49% and -0.893%. Also, the Potency result in assay [2], in assay [3], in [5], in assay [6], in assay [7] and in assay [9] was “inactive” in each case. Further, the Potency entry in [8] is “inactive”. Moreover, the viability in assay [4] is 115%.
Turning to `N#C[C@@H]1C[C@@H]2C[C@@H]2N1C(=O)[C@@H](N)C12CC3CC(CC(O)(C3)C1)C2`, the activation in [1] is -3%. The Potency entry in assay [2], in assay [3], in assay [5] and in [6] was “inactive” each time. Also, in [4], the viability was 110%.
For `O=C(Nc1ccc(S(=O)(=O)N2CCOCC2)cc1)c1cc(Cl)ccc1NS(=O)(=O)c1ccc(Cl)s1`, in [1], the activation was 0.837%. Further, the Potency entry in [2], in assay [3], in assay [5], in assay [10], in assay [7] and in assay [8] was “inactive” each time. In assay [4], the viability was 98.4%.
Regarding `CCn1c(-c2nonc2N)nc2cncc(CNC3CCNCC3)c21`, the activation in assay [1] was -16.3% and 6.25%. Further, the Potency result in assay [2] and in [3] was “inactive” each time. Besides, the viability in assay [4] is 103%. Besides, the Potency in [5] is 1.66 µM (active); in assay [10] it was 2.63 µM (active); in assay [7], 5.9 µM (active); in assay [9], 1.86 µM (active); in assay [8], 4.68 µM (active).
As for `COc1ccc(-c2c(C)nn3c(NCCN4CCOCC4)cc(C)nc23)cc1OC`, the activation in assay [1] is 7%. The Potency entry in [2], in assay [3], in assay [5] and in assay [7] was “inactive” in each case. In addition, the viability in assay [4] is 88.4%. The Potency in [6] was 20.9 µM (active).
On to `O=C(Nc1ccc(F)c(C(F)(F)F)c1)Nc1nnc(-c2ccncc2)s1`, for which the activation in assay [1] was -20.5% and 5%. Moreover, the Potency entry in assay [2], in [3], in [5], in assay [6], in assay [7] and in assay [9] was “inactive” each time. Besides, the viability in assay [4] is 100%.
For the compound `O=c1ccn([C@@H]2O[C@H](CO)[C@@H](O)[C@H]2O)c(=O)[nH]1`, in assay [1], the activation is 10.3%. Moreover, the Potency entry in assay [2], in [3], in [5], in assay [6], in assay [7] and in [9] was “inactive” in each case. For the same compound, in [8], the Potency entry is “inactive”. Also, the viability in assay [4] was 115%.
For `COc1c(C)cc(NC(=O)c2nn(Cc3ccc(F)cc3)c3c2CN(C(=O)c2ccc[nH]2)C[C@]3(C)C(N)=O)cc1C`, the activation in [1] is 0.333%. For the same compound, the Potency entry in assay [2] and in assay [3] was “inactive” in each case. Also, in [4], the viability is 118%. For the same compound, the viability (% of control) in assay [5] is 113% [at 8.46 µM]; in [8], 108% [at 8.46 µM]. Further, the viability, % of control in assay [10] was 114% [at 8.46 µM].
With `CC(C)c1nn(-c2c(Cl)cccc2Cl)c2nc(Cc3ccc(OCCO)cc3)[nH]c(=O)c12`, the Potency in assay [1] is 68.5 nM (active) and 60.1 nM (active); in assay [4], 0.0417 µM (active); in assay [5], 0.0742 µM (active); in assay [10], 0.0417 µM (active); in [9] it was 0.0295 µM (active); in assay [8], 0.0468 µM (active). The Potency result in assay [2] and in assay [3] was “inactive” in each case.

For the origin of these results see PubChem BioAssay (NCATS).
